Holding throughout (experiment): DAPPL (digital affinity profiling via proximity ligation, sequencing); 10 mM Tris-HCl pH 7.5, 50 mM NaCl, 1 mM DTT, 4% glycerol, room temperature, 30 min; GST-TFs on glutathione beads, 16-mer random dsDNA library, 0.1% formaldehyde crosslink after washing; high values mean tight binding
For one assay, the target named is T1, FLI1 (Homo sapiens, UniProt Q01543 1-452).
T1 sequence: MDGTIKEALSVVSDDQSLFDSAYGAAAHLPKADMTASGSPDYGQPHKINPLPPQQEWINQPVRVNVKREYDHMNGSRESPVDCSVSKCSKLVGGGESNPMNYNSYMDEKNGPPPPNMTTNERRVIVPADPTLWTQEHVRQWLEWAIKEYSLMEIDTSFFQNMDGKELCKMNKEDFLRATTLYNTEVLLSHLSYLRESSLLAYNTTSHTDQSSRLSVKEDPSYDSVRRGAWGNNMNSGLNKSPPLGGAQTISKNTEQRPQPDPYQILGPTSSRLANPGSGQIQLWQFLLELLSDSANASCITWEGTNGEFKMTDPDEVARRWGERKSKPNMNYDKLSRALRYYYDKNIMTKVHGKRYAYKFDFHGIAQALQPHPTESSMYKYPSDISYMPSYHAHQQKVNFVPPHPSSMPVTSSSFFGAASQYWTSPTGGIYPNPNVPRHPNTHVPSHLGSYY
To be noted: protein: recombinant; tags: N-terminal GST; dsDNA, one strand shown. In short, it runs like this: (§1)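 Pools of DNA-barcoded human transcription factors, expressed in yeast as GST fusions on glutathione beads and combined with a tag-only sample, were incubated with 200 nmole of a 16-mer random double-stranded DNA library. Incubation took 30 min at room temperature in Tris/NaCl/DTT/glycerol buffer and was followed by washing, 0.1% formaldehyde crosslinking, proximity ligation (BsaI/T4 ligase, 1 h, 37 °C), PCR amplification and sequencing on an Illumina NextSeq500. Binding signal is the ratio of a hexamer's read frequency for a factor to its frequency for the tag-only sample.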

A further assay has as its target T2, ELK1 (Homo sapiens, UniProt P19419 1-428).
T2 sequence: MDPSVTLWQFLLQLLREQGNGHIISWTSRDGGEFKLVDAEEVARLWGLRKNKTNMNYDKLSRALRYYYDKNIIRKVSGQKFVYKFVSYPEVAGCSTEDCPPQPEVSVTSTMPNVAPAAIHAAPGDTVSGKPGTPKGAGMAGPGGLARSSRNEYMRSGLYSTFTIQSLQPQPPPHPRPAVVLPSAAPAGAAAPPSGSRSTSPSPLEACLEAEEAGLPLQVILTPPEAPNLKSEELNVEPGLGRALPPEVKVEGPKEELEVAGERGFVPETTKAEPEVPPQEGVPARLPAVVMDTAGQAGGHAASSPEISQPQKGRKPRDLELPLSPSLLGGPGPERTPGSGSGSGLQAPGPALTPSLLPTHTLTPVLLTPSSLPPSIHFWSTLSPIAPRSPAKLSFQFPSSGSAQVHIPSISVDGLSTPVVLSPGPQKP
To be noted: protein: recombinant; tags: N-terminal GST; dsDNA, one strand shown. A digest of the protocol: as §1

For the next assay, the target named is T3, GABPA (Homo sapiens, UniProt Q06546 1-454).
T3 sequence: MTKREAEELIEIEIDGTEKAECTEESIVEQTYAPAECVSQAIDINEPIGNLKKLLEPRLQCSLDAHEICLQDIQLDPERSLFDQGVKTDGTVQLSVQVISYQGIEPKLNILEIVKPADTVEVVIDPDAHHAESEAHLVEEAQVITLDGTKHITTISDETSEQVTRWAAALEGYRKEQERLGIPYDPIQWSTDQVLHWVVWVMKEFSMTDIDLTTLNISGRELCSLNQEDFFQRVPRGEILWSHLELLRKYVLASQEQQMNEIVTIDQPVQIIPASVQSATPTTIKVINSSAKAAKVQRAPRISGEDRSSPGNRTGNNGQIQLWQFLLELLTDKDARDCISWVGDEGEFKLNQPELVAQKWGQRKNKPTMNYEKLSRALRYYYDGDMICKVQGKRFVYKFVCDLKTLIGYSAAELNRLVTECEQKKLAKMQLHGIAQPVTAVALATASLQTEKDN
To be noted: protein: recombinant; tags: N-terminal GST; dsDNA, one strand shown. In short, it runs like this:
as §1

A further assay has as its target T4, ERG (Homo sapiens, UniProt P11308 1-479).
T4 sequence: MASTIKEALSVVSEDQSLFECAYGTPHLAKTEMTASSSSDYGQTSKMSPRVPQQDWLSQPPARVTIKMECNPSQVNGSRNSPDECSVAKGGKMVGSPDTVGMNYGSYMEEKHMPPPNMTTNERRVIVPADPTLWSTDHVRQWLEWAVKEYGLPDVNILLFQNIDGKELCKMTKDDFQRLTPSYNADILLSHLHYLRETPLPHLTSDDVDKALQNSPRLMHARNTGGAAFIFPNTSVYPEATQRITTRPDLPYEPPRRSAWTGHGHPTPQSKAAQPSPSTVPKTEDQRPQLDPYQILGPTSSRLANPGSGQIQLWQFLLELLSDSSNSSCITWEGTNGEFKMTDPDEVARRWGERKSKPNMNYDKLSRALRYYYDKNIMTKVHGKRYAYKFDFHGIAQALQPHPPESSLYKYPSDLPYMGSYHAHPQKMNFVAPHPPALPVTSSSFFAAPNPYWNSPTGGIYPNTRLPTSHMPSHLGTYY
Particulars: protein: recombinant; tags: N-terminal GST; dsDNA, one strand shown. A digest of the protocol: as §1

For a further assay, the target named is ELF1 (Homo sapiens, UniProt P32519 1-619). To be noted: protein: recombinant; tags: N-terminal GST; dsDNA, one strand shown. In short, it runs like this: as §1
ELF1, sequence (P32519 whole entry): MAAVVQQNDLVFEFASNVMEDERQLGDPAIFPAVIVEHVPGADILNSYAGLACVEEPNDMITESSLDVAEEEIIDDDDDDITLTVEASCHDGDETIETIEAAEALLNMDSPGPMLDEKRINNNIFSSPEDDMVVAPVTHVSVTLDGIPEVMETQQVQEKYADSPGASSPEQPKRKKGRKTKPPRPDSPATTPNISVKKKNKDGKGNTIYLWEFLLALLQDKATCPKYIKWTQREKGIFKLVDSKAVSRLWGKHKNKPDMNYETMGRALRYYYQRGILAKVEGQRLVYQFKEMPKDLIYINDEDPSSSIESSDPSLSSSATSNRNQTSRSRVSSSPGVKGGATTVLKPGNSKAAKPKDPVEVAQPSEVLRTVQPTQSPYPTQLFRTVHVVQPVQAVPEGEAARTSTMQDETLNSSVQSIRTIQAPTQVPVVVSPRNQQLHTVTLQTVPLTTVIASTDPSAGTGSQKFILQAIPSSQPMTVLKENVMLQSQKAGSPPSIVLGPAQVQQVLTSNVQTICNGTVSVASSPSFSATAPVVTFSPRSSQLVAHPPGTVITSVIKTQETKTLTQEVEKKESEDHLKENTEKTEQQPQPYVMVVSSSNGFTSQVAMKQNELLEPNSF
A further assay concerns the target T5, EHF (Homo sapiens, UniProt Q9NZC4 1-300).
T5 sequence: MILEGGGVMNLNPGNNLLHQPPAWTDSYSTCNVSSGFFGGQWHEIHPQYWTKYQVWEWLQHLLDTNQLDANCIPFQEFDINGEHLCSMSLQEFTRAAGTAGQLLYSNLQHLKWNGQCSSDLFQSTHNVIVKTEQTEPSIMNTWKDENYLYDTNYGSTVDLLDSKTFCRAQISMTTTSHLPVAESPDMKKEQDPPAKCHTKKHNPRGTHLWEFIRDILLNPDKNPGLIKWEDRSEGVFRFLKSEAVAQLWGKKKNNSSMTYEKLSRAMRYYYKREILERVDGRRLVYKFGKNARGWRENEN
Particulars: protein: recombinant; tags: N-terminal GST; dsDNA, one strand shown. In short, it runs like this:
as §1

A further assay addresses SPI1 (Homo sapiens, UniProt P17947 1-270). To be noted: protein: recombinant; tags: N-terminal GST; dsDNA, one strand shown. A digest of the protocol: as §1
Another assay has as its target SPIB (Homo sapiens, UniProt Q01892 1-262). To be noted: protein: recombinant; tags: N-terminal GST; dsDNA, one strand shown. A digest of the protocol: as §1
The target of a further assay is T6, FEV (Homo sapiens, UniProt Q99581 1-238).
T6 sequence: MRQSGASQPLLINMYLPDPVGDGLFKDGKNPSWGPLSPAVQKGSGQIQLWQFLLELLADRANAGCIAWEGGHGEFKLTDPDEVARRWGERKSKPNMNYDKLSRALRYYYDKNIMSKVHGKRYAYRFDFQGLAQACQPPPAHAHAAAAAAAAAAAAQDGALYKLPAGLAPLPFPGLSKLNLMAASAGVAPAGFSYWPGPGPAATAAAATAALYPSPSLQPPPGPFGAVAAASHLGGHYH
To be noted: protein: recombinant; tags: N-terminal GST; dsDNA, one strand shown. In short, it runs like this:
as §1

The target in a further assay is ETV5 (Homo sapiens, UniProt P41161 1-510). To be noted: protein: recombinant; tags: N-terminal GST; dsDNA, one strand shown. A digest of the protocol:
as §1

For the next assay, the target named is HSF1 (Homo sapiens, UniProt Q00613 1-529). To be noted: protein: recombinant; tags: N-terminal GST; chain copies: 3; dsDNA, one strand shown. A digest of the protocol:
as §1

A further assay has as its target T7, SPIC (Homo sapiens, UniProt Q8N5J4 1-248).
T7 sequence: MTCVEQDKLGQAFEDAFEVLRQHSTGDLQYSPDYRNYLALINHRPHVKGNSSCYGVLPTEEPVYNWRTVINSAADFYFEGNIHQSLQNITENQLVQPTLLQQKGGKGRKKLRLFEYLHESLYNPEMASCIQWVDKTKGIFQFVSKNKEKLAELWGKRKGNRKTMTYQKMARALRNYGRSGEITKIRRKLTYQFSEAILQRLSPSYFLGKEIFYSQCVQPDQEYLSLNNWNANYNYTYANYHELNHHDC
Particulars: protein: recombinant; tags: N-terminal GST; dsDNA, one strand shown. A digest of the protocol:
as §1

In another assay the target is ELF4 (Homo sapiens, UniProt Q99607 1-663). Particulars: protein: recombinant; tags: N-terminal GST; dsDNA, one strand shown. A digest of the protocol: as §1
ELF4, sequence (Q99607 whole entry): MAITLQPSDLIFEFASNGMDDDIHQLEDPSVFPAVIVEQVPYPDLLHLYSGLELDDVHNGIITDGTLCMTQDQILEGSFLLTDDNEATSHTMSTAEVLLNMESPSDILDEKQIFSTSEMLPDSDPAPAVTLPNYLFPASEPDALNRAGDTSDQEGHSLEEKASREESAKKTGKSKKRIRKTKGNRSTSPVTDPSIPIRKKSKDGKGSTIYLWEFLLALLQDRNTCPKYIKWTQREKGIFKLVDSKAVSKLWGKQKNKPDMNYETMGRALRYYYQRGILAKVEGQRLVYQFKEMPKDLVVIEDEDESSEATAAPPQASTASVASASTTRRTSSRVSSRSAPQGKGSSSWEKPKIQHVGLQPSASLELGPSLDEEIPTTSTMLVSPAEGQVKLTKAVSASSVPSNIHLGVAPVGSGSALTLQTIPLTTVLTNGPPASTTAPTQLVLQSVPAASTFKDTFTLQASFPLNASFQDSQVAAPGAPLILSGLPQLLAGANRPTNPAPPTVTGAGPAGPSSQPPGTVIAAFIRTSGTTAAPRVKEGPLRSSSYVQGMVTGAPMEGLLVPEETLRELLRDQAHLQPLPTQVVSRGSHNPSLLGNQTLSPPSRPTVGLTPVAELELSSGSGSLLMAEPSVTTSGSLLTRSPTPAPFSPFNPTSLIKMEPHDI
A further assay deals with T8, ELK4 (Homo sapiens, UniProt P28324-2 1-405).
T8 sequence: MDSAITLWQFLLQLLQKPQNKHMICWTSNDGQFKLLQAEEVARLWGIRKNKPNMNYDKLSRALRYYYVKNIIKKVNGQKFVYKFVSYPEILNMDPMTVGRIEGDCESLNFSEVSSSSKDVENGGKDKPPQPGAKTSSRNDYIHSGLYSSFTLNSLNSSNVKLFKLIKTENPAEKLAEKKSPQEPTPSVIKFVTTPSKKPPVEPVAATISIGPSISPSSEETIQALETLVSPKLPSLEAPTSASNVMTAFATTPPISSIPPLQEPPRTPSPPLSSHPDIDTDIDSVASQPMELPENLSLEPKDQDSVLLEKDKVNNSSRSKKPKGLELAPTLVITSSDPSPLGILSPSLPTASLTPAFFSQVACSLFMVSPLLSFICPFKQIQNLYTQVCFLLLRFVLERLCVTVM
To be noted: protein: recombinant; tags: N-terminal GST; dsDNA, one strand shown. In short, it runs like this:
as §1

The target of the next assay is T9, ETV2 (Homo sapiens, UniProt O00321 1-342).
T9 sequence: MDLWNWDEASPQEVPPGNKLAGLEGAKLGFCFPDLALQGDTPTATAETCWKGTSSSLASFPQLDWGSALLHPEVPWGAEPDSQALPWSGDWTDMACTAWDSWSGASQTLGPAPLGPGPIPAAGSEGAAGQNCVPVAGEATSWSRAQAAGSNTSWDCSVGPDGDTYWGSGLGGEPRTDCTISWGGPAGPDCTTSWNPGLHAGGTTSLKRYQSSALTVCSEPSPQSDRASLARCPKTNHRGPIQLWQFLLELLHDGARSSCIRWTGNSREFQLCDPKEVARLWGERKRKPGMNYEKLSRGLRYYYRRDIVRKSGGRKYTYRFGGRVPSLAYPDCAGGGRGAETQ
Particulars: protein: recombinant; tags: N-terminal GST; dsDNA, one strand shown. A digest of the protocol:
as §1

A further assay has as its target T10, ELF3 (Homo sapiens, UniProt P78545 1-371).
T10 sequence: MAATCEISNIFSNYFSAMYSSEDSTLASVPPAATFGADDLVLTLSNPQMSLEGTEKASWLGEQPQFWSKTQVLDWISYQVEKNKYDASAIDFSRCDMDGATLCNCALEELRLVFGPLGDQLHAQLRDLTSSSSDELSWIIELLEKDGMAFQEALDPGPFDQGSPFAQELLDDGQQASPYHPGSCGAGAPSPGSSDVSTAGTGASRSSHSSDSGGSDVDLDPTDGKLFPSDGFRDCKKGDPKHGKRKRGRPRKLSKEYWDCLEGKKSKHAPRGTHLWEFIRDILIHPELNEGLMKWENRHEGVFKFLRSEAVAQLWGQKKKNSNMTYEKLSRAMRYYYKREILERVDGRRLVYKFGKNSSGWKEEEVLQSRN
Particulars: protein: recombinant; tags: N-terminal GST; dsDNA, one strand shown. In short, it runs like this: as §1

Another assay has as its target CRX (Homo sapiens, UniProt O43186 1-299). Particulars: protein: recombinant; tags: N-terminal GST; dsDNA, one strand shown. A digest of the protocol: as §1
For another assay, the target named is ETV1 (Homo sapiens, UniProt P50549 1-477). Particulars: protein: recombinant; tags: N-terminal GST; dsDNA, one strand shown. A digest of the protocol: as §1
ETV1, sequence (P50549 whole entry): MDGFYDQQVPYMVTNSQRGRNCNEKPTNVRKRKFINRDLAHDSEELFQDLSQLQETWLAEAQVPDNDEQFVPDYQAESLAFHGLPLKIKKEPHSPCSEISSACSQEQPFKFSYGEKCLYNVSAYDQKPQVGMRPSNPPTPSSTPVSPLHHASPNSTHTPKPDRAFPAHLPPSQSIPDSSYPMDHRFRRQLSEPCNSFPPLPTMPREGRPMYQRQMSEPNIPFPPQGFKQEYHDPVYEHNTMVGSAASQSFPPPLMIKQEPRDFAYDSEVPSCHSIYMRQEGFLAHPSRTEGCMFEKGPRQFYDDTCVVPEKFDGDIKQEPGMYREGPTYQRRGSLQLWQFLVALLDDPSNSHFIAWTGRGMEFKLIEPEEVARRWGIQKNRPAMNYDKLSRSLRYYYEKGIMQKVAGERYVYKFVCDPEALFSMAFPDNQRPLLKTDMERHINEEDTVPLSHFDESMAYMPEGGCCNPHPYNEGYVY

For one sequence, binding signal results are on record in paper PMC7862700, “An all-to-all approach to the identification of sequence-specific readers for epigenetic DNA modifications on cytosine”.

CRX, sequence (O43186 whole entry): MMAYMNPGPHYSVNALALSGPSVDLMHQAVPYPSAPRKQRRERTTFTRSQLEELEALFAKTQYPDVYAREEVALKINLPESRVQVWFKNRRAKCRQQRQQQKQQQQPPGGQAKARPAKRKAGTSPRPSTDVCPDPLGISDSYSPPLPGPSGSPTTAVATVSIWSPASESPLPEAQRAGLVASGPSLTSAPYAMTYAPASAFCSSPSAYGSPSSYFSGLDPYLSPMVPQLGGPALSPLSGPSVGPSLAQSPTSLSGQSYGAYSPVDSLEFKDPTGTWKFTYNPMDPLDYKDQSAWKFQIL
HSF1, sequence (Q00613 whole entry): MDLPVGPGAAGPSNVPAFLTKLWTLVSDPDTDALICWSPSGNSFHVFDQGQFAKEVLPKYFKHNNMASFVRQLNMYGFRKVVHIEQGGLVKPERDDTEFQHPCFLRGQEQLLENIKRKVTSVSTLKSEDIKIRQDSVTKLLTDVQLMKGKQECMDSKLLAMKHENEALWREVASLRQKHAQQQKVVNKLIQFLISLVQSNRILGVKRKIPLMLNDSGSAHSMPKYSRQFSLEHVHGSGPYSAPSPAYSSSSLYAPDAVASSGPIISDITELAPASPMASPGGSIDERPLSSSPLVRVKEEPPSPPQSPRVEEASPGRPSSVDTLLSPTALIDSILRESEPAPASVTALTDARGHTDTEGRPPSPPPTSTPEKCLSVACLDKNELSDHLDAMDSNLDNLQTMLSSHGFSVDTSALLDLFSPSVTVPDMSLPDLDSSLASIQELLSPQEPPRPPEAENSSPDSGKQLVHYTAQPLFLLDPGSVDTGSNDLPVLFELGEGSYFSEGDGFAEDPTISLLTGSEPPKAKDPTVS
ETV5, sequence (P41161 whole entry): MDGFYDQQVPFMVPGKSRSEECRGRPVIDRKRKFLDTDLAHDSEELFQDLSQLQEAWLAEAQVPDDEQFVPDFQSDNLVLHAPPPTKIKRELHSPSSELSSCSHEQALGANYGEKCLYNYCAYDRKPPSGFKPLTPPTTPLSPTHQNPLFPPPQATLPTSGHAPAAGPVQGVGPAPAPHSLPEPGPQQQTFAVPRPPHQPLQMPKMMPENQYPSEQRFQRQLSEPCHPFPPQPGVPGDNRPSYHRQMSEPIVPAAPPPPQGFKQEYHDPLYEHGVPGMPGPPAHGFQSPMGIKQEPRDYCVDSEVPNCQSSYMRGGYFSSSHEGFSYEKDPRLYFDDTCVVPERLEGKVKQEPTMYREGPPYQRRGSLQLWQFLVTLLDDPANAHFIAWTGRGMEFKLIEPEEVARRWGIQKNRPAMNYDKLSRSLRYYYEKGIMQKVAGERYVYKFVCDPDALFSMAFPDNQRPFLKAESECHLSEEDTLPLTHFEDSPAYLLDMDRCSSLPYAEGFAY
SPIB, sequence (Q01892 whole entry): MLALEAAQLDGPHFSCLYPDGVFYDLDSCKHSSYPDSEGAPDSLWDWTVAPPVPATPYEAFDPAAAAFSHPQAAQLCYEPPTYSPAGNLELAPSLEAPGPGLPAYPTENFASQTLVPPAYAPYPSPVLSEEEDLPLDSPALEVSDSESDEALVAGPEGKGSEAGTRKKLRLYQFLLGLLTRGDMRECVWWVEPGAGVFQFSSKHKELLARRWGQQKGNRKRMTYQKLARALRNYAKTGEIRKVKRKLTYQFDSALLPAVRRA

As for AAAAGG, the binding signal in the assay with FLI1 was 1.1 fold enrichment (6-mer frequency, TF over GST control); in the assay with ELK1 it was 1.05 fold enrichment (6-mer frequency, TF over GST control); in the assay with GABPA it was 1.25 fold enrichment (6-mer frequency, TF over GST control); with ERG it was 1.13 fold enrichment (6-mer frequency, TF over GST control); with ELF1, 1.1 fold enrichment (6-mer frequency, TF over GST control); with EHF, 1.1 fold enrichment (6-mer frequency, TF over GST control). Besides, the binding signal with SPI1 is 1.48 fold enrichment (6-mer frequency, TF over GST control); with SPIB it was 1.1 fold enrichment (6-mer frequency, TF over GST control); with FEV it was 1.06 fold enrichment (6-mer frequency, TF over GST control); in the assay with ETV5 it was 1.17 fold enrichment (6-mer frequency, TF over GST control); with HSF1, 1.05 fold enrichment (6-mer frequency, TF over GST control); with SPIC, 1.18 fold enrichment (6-mer frequency, TF over GST control). Further, the binding signal with ELF4 is 1.1 fold enrichment (6-mer frequency, TF over GST control); with ELK4 it was 1 fold enrichment (6-mer frequency, TF over GST control); with ETV2 it was 1.12 fold enrichment (6-mer frequency, TF over GST control); in the assay with ELF3, 1.2 fold enrichment (6-mer frequency, TF over GST control); with CRX it was 1.04 fold enrichment (6-mer frequency, TF over GST control); in the assay with ETV1 it was 1.19 fold enrichment (6-mer frequency, TF over GST control).
